Tg IFNy HTS – blocks Toxoplasma gondii growth in the presence of IFN-gamma. Toxoplasma gondii growth in IFN-gamma-treated host cells; active compounds read low. activity change, negative = inhibition, % (no concentration beside the values). 69,000 compounds, 3.8% hits. AID 1259416; in the data active = activity change below about -70%, passing the limit was not always enough;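 also: host cells are HeLa cells infected with Toxoplasma gondii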
Starred values were filed as active, the others as inactive; i = inactive; ! = not confirmed by another sample. This excerpt belongs to a sample that is enriched for hits.

SMILES	Tg IFNy HTS
CC(C)N(C)CC1CCC2(CCNCC2)CO1 (configuration not stated)	-26
Cn1cc(CN2CC[C@H]3[C@@H]2CCN3C(=O)Cc2ccc(F)cc2)cn1	0
C=CCN1CCN(CC2CCOCC2)Cc2cccnc21	-29
C[C@H]1CCC/C=C/[C@@H]2C[C@H](O)C[C@H]2[C@H](O)/C=C/C(=O)O1	-77*
CN(C)Cc1cncc2c1CCN(S(=O)(=O)c1cccs1)C2	38
CC(=O)O[C@H]1C[C@H](O[C@H]2[C@@H](O)C[C@H](O[C@H]3[C@@H](O)C[C@H](O[C@H]4CC[C@@]5(C)C(CCC6C5C[C@@H](O)[C@]5(C)[C@@H](C7=CC(=O)OC7)CC[C@]65O)C4)O[C@@H]3C)O[C@@H]2C)O[C@H](C)[C@H]1O[C@@H]1O[C@H](CO)[C@@H](O)[C@H](O)[C@H]1O (some centres not stated)	-73*
CCOC(=O)C1(O)C(=O)Nc2cc(OC)cc(OC)c21 (configuration not stated)	-41
COc1ccc2c(c1)C1(CCN(C(=O)C3(c4ccccc4)CCCC3)CC1)CC2CC(=O)O (configuration not stated)	-15
O=C(c1cn(-c2ccccc2)nn1)N1C[C@H]2C[C@@H](C1)c1cccc(=O)n1C2	-33
O=c1[nH]c2ccccc2n1C1CCN(CCCC(c2ccc(F)cc2)c2ccc(F)cc2)CC1	-95*!
CC(C)CNC(=O)c1cc2cccnc2n(Cc2ccccc2)c1=O	-94*
Cc1cccc(CN2CC[C@H]3[C@H](CO[C@@H]3CN(C)C)C2)n1	8
COCCN1CCC2(COCc3cnc(N4CCOCC4)nc32)C1 (configuration not stated)	-91*
COc1ccccc1NC(=O)c1c(O)c2cccnc2n(Cc2ccccc2)c1=O	47
CC1COC2(CCCN(Cc3csnn3)C2)C1 (configuration not stated)	4
CN1C2C[C@H](OC(=O)[C@H](CO)c3ccccc3)C[C@@H]1[C@@H](O)C2	10
C/C=C/CC(=O)N1CCCC2(CCN(C)CC2)CC1	-1
C=CCN1CCO[C@@H]2[C@@H](Oc3ccccn3)CC[C@H]21	1
Cc1ccc(-c2nccn2CCc2cnc[nH]2)c(C)c1F	-3
COc1ccccc1CN(CCN(C)C)C(=O)Cc1c(C)[nH]c(=O)[nH]c1=O	-12
COc1ccc(NC(=O)c2c(O)c3cccnc3n(Cc3ccccc3)c2=O)cc1F	202
C[N@@+]1(CC2CC2)CC[C@]23c4c5ccc(O)c4O[C@H]2C(=O)CC[C@]3(O)[C@H]1C5	21
O=C(CN1CCCC2(CNC(=O)O2)C1)NCc1ccccn1 (configuration not stated)	5
C[C@@]1(CO)[C@H](O)CC[C@@]2(C)[C@H]1CC[C@H]1C[C@@H]3C[C@@]12CC[C@]3(O)CO	-86*
COc1ccc2c(c1)C1(CCN(C(=O)c3ccc(F)c4ccccc34)CC1)CC2CC(=O)O (configuration not stated)	-13
SMILES	Tg IFNy HTS
O=C(Nc1ccc(Br)cc1)c1cc2cccnc2n(Cc2ccccc2F)c1=O	63
C=CCSCC(=O)N1CCC2(CCNCC2)CC1	-39
C[C@]1(O)CC[C@H]2[C@@H]3CCC4=CC(=O)CC[C@]4(C)[C@@]3(F)[C@@H](O)C[C@@]21C	12
CCN1C[C@H]2CN(Cc3nccn3C)C[C@H]2C1=O	-4
CCC1CN(Cc2c(OC)ccc(F)c2F)CCN1C(C)C (configuration not stated)	4
c1ccc(COC2CC3CN(Cc4cccs4)CCN3C2)nc1 (configuration not stated)	-5
COC1C(O)CC(OC2C(O)CC(OC3C(O)CC(OC4CCC5(C)C(CCC6[C@@H]5CC(O)C5(C)C(C7=CC(=O)OC7)CCC65O)C4)OC3C)OC2C)OC1C (some centres not stated)	-77*
O=C(NC1CCCCCCCCCCC1)c1cc2cccnc2n(Cc2ccc(Cl)cc2)c1=O	-41
c1ccc(CN2CCO[C@H]3[C@H]2CC[C@H]3OCc2cccnc2)nc1	9
CCCN(CCC)C1CCc2ccc(O)cc2C1 (configuration not stated)	-76*!
O=C(NCc1c(F)cccc1F)c1cc2cccnc2n(Cc2ccccc2)c1=O	14
CCc1ccccc1NC(=O)c1c(O)c2cccnc2n(Cc2ccccc2)c1=O	-88*
Cc1cccc(CN2C[C@H]3CN(c4ccsc4)C(=O)[C@@H]3C2)n1	-12
C=CCN1CCN(Cc2cnn(C)c2)Cc2cccnc21	-44
COCCN1CC[C@H]2OCC[C@@H](C(=O)NCc3cccnc3)[C@@H]2C1	69
COc1ccc(C2=NCC(=O)N(Cc3nc(-c4ccccc4)oc3C)c3sc4c(c32)CCCC4)cc1	-87*
COc1ccccc1CCNC(=O)c1cc2cccnc2n(Cc2ccc(Cl)cc2)c1=O	-15
Cc1ccc(NC(=O)c2c(O)c3cccnc3n(Cc3ccccc3)c2=O)cc1C	94
CCN(C)c1ncc2c(c1C(=O)O)CCN(C1CCOC1)C2 (configuration not stated)	8
CCc1ccc(NC(=O)c2c(O)c3cccnc3n(Cc3ccccc3)c2=O)cc1	30
CC(=O)Nc1cccc(NC(=O)c2cc3cccnc3n(Cc3ccc(Cl)cc3)c2=O)c1	139
Cc1cc(C(=O)N2CCN(C)C3(CCN(C)CC3)C2)nc(C)n1	11
CCOC(=O)c1ccc(NC(=O)c2cc3cccnc3n(Cc3ccccc3F)c2=O)cc1	17
C=CC1(O)CCC2C3CC=C4CC(OC(C)=O)CCC4(C)C3CCC21C (configuration not stated)	-39
COc1ccc(CNC(=O)c2cc3cccnc3n(Cc3ccc(Cl)cc3)c2=O)cc1	-113*
SMILES	Tg IFNy HTS
C=CCN1CC[C@@H]2[C@@H]1CCN2C(=O)c1cncc(C)c1	-98*
Cc1cccc(CNC(=O)c2c(O)c3cccnc3n(Cc3ccccc3)c2=O)c1	-119*
COCCO[C@@H]1C[C@@H]2CN(C(=O)c3ccncc3)CCN2C1	53
CCNC(=O)C(C)NC1CCC2(CCNCC2)CC1 (configuration not stated)	2
Cc1ccc(NC(=O)c2cc3cccnc3n(Cc3ccc(Cl)cc3)c2=O)c(C)c1	-13
C[C@]12CC[C@@H]3c4ccc(O)c(O)c4CC[C@H]3[C@@H]1CC[C@@H]2O	35
CC(=O)C1CCC2C3CCC4CC(=O)CC[C@]4(C)C3CCC12C (some centres not stated)	-4
c1nc2c(c(N3CCN4CCCC4C3)n1)CCNC2 (configuration not stated)	-55
CC1(C)C2CC(=O)[C@]3(C)C(CC[C@@]4(C)[C@H](c5ccoc5)OC(=O)[C@H]5O[C@]543)[C@@]2(C)C(=O)C[C@H]1O (some centres not stated)	6
O=C(NC(=O)c1c(F)cccc1F)Nc1cc(Cl)c(OC(F)(F)C(F)C(F)(F)F)cc1Cl (configuration not stated)	-76*

Screening results from PubChem BioAssay.
